# Experimental data reported in PubChem BioAssay AID488969 (Vanderbilt High Throughput Screening Facility, 2010).
# Whole data set: some 110,000 compounds, median “z-score” near -0.1, cut for the highest 2% near 2. Only a selection was taken, and the highest values are over-represented in it overall. Calls of active or inactive are those of the source.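 The calls were made as follows: active = z-score in the third read window above 3 or below -3; inactive = the rest.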
# Molecular target: Metabotropic glutamate receptor 8 (Rattus norvegicus) (UniProt P70579)
# Assay: rat mGluR8 modulators via GIRK flux, primary screen, cell-based, thallium flux, HTS (AID 488969)
# Details: HEK293 rat mGluR8, GIRK (G protein-gated inwardly rectifying potassium channel) thallium flux, FluoZin2; at 10 µM; stronger effect = higher value; submaximal glutamate (EC20) added with thallium
# Metabotropic glutamate receptor 8 (Rattus norvegicus), sequence (P70579 whole entry, looked up): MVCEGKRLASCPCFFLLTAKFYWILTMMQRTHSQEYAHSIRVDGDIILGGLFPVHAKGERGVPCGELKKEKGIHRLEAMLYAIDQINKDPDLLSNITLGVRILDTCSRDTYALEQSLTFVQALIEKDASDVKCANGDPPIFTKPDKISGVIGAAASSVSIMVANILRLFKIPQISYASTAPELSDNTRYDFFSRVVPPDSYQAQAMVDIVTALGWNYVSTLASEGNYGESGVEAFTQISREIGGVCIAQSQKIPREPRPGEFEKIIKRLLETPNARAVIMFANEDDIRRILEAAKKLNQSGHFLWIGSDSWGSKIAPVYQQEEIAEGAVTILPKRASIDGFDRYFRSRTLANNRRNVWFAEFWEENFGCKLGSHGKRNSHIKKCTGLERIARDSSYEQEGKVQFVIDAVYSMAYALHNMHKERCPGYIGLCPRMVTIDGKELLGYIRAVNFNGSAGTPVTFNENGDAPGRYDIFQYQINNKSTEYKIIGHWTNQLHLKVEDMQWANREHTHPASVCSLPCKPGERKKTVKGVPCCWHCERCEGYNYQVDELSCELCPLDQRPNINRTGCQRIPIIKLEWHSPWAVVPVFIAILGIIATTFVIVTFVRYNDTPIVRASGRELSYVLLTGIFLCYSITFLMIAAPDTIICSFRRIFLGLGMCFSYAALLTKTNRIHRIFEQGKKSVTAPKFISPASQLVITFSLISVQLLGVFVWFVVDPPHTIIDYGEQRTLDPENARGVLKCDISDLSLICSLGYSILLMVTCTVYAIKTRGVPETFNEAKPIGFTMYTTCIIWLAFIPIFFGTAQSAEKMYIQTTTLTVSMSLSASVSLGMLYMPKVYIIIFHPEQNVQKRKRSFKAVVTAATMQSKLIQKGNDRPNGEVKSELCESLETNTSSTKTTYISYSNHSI
row,SMILES,z-score
1,Cc1c(Cl)cccc1-c1ccc(/C=N/n2cnnc2)o1,-0.29
2,CSc1cc(C)n(-c2ccccc2)c(=S)c1C(C)=O,-0.0675
3,Cc1ccc(C)c(N(CC(=O)NN=C2CCCCCCC2)S(C)(=O)=O)c1,-0.202
4,CCOCC(=O)Nc1nc(-c2ccccc2)c(CC)s1,-0.107
5,Nc1cc(=O)nc(SCC(=O)N(C2CCCCC2)C2CCCCC2)n1-c1ccccc1,-0.245
6,CCOc1ccc(NC(=O)Nc2ccc(N(C)C(C)=O)cc2)cc1,0.478
7,CC(C)CNC(=S)NNC(=O)c1ccco1,-0.0344
8,CCCCn1c(N)c(C(=S)NC(=O)CC(C)(C)C)c(=O)n(C)c1=O,9.54 (active)
9,OCCCc1nc2n(n1)C(c1cccs1)C=C(c1ccccc1)N2 (stereo not given),2.68
10,COc1cc2c(cc1NC(=O)Nc1ccccc1)oc1ccccc12,-0.0976
11,COc1ccc(CCNC(=O)Cn2nnc(-c3ccccc3F)n2)cc1OC,0.148
12,COc1ccc(OCC(=O)Nc2ccc(C)cc2)cc1,-0.351
13,O=C(CCC(=O)c1ccc(F)cc1)Nc1ccccc1Cl,0.266
14,N#CC1(Cc2ccc([N+](=O)[O-])cc2)c2ccccc2C=CN1C(=O)c1ccccc1 (stereo not given),2.08
15,Cc1ccccc1C(=NCCCN(C)C)c1ccccc1C,0.825
16,Cc1nc(NCCc2ccc(F)cc2)c(C#N)c(C)c1[N+](=O)[O-],-0.205
17,CCC1CCCCN1c1cc(C)nc2cc(-c3cccc(C)c3)nn12 (stereo not given),-0.0418
18,CC(C)C(=O)NCCSc1c[nH]c2ccccc12,-0.143
19,CC1SC(c2ccccc2Cl)NC1=O (stereo not given),-0.0543
20,Cn1cccc1Cc1nnc(SCC(=O)N2CCOCC2)n1-c1ccc(F)cc1,-0.171
21,COc1ccc(S(=O)(=O)N(Cc2ccccc2)Cc2nc3ccccc3c(=O)[nH]2)cc1,-0.148
22,CCC(=O)Nc1ccc(NC(=O)C23CC4CC(CC(C4)C2)C3)cn1,-0.0944
23,CC1CCCCN1CC(=O)NC(=O)NCc1ccccc1 (stereo not given),-0.261

row,SMILES,z-score
1,O=C(CCSCCc1ccccn1)Nc1ccc(Br)cc1F,-0.191
2,Cc1cc(NC(=O)CSc2nc(CC(C)(C)C)nc3c2c(=O)n(C)c(=O)n3C)no1,-0.0135
3,CCC(=O)NC(=S)Nc1ccc(NC(=O)COc2ccc(Cl)cc2Cl)cc1,-0.124
4,COc1ccccc1N1C(=O)CCC1(C#N)c1ccc(Br)cc1 (stereo not given),-0.14
5,S=c1[nH]nc(-c2ccco2)n1/N=C/c1ccc(Cl)cc1Cl,6.87 (active)
6,COc1ccc(N2CCc3c(C)nc4c(OC)cc(OC)cc4c32)c(OC)c1,0.775
7,Cc1cc(C)c(C)c(S(=O)(=O)NCc2ccc(C(=O)N3CCCCC3)cc2)c1C,0.249
8,Cc1c(NC(=O)C(C)OC(=O)c2cccs2)c(=O)n(-c2ccccc2)n1C (stereo not given),0.0558
9,Cc1cccc(-c2n[nH]c(=S)n2/N=C/c2ccc(C)s2)c1,0.7
10,CCCCC(=O)Nc1ccc(C(=O)NNC(=O)c2cccs2)cc1,-0.305
11,COc1cc(C2NC(=O)NC(O)(C(F)(F)F)C2C(=O)c2cccs2)ccc1O (stereo not given),-0.852
12,CC(C)n1nc(C(=O)OCC(=O)c2c[nH]c3ccccc23)c2ccccc2c1=O,-2.75
13,CCOC(=O)c1c(NC(=S)NC)sc2c1CC(C)(C)SC2,12.5 (active)
14,O=C(NCc1cccnc1)/C(=N\O)c1ccccc1,2.02
15,O=C(NC(=S)Nc1ccccc1N1CCCC1)c1ccc(-c2cccc([N+](=O)[O-])c2)o1,5.71 (active)
16,Cc1cccc(NC(=S)NC(=O)c2ccco2)n1,3.93 (active)
17,COc1ccc(C(=O)C2CCN(C(=O)c3ccc(C)cc3)CC2)cc1,-0.285
18,CCc1ccc2oc(-c3cc(N=Cc4cccc(OC)c4O)ccc3O)nc2c1,-0.649
19,CSc1nnc(-c2ccccc2Cl)o1,-0.168
20,CCOC(=O)c1c(-c2ccccc2)csc1NC(=S)N(CC)CC,0.121
21,N#Cc1c(-n2cccc2/C=N/O)sc2c1CCCC2,-0.27
22,Cc1ccc(C(=O)CSc2nnc(COc3ccc(C#N)cc3)n2-c2ccccc2)cc1,0.655
23,CCC(=O)n1nc(-c2ccccc2)nc1N,-0.874

row,SMILES,z-score
1,O=C(O)c1cccc(-c2ccc(/C=N/NC(=O)c3cccnc3)o2)c1,-0.216
2,COc1ccc(NC(=O)COC(=O)CC23CC4CC(CC(C4)C2)C3)c([N+](=O)[O-])c1,2.75
3,NCCCCCc1nnc(SCc2ccc(Cl)cc2Cl)o1,2.74
4,COc1cccc(Nc2nc(NCCO)c3ccccc3n2)c1,-0.496
5,Cc1ccccc1-n1c(C)nnc1SCc1cc(=O)oc2ccc3ccccc3c12,0.0722
6,CC1=NN(C(=O)COc2ccc(C)c(C)c2)C(O)(c2ccc(Cl)cc2)C1 (stereo not given),-0.32
7,O=C(NCc1ccc2c(c1)OCO2)C1CC(c2ccccc2O)=NO1 (stereo not given),0.36
8,CCOC(=O)Cn1c(=N)n(CCOc2ccc3ccccc3c2)c2ccccc21,1.25
9,Fc1cccc(NC(=S)Nc2ccc(Br)cc2)c1,0.843
10,CCOc1cc2[nH]c(=S)n(CCN3CCCCC3C)c(=O)c2cc1OCC (stereo not given),0.258
11,O=C(Nc1cccc(Cl)c1)N(Cc1nc2ccccc2c(=O)[nH]1)C1CCCC1,-0.529
12,Fc1ccc2nc(Nc3nc4cc5c(cc4s3)OCCO5)sc2c1,-0.101
13,Cc1[nH]n(-c2ccccc2)c(=O)c1C=Nc1cccc2cccnc12,0.652
14,CCCCNC(=O)CSc1nc2ccc(N3CCOCC3)cc2c(=O)n1CCc1ccccc1,1.19
15,COc1ccc(Cc2nnc(SCc3c(C)noc3C)n2C2CCCCC2)cc1OC,0.045
16,CCCN1CCN(C(=O)c2cn(CC(C)C)c(=O)c3cc(OC)c(OC)cc23)CC1,-0.37
17,O=c1c2ccccc2ncn1CCCOc1ccccc1[N+](=O)[O-],-0.198
18,Cc1ccccc1CSCC(=O)Nc1c(C)n(C)n(-c2ccccc2)c1=O,-0.0609
19,O=C(NC(=S)Nc1ccc2c(c1)OCO2)c1ccccc1,3.25 (active)
20,CCOC(=O)CSc1nc(C)c2cc(OC)ccc2n1,6.89 (active)
21,CCCCCCOC(=O)C(C#N)c1nc2ccccc2nc1N1CCCCC1 (stereo not given),-0.00593
22,CN1CCN(CC(=O)N2c3ccccc3C(C)(c3ccc(Cl)cc3)CC2(C)C)CC1 (stereo not given),3.21 (active)
23,CC(=O)c1cccc(NC(=O)C2CCCN2S(=O)(=O)c2cccc3cccnc23)c1 (stereo not given),4.14 (active)

row,SMILES,z-score
1,O=c1n(Cc2ccc(Cl)cc2)c2sc3c(c2c2ncnn12)CCCC3,-0.595
2,COc1cc2[nH]c(=O)n(CCC(=O)N3CCC(N4CCCCC4)CC3)c(=O)c2cc1OC,0.8
3,N#C/C(=C\c1cn(CCOc2ccccc2F)c2ccccc12)C(=O)NCc1cccs1,-0.0588
4,CCc1cc(-c2n[nH]c(=S)n2Cc2ccccc2)cs1,0.464
5,O=C(NC(=S)Nc1ccccn1)c1cncc(Br)c1,0.829
6,CCCn1c(C)cc(/C=C(\C#N)C(=O)OCC(=O)Nc2cccc(OC)c2)c1C,3.42 (active)
7,CCOc1nc(N(C)C)nc(-n2nnc(C(C)=O)c2C)n1,-0.22
8,Clc1ccc(C(c2nnnn2C2CCCC2)N2CCSCC2)cc1 (stereo not given),-0.998
9,COCCCn1c(=N)c(C(=O)NCc2ccc3c(c2)OCO3)cc2c(=O)n3ccccc3nc21,-0.494
10,Nc1nc(SCC(=O)N2CCc3ccccc32)[nH]c(=O)c1-c1ccccc1,0.47
11,Cc1cccc(C(=O)NNC(=O)c2ccc(-c3ccccc3)cc2)c1,0.252
12,Cc1cc(Cl)c(S(=O)(=O)Nc2ccc(Cl)cn2)cc1OCC(N)=O,0.203
13,COC(=O)c1ccc2c(=O)n(CCO)c(=S)[nH]c2c1,0.000255
14,CCOC(=O)c1cc2c(nc1NC(=S)Nc1ccccc1)CC(C)(C)OC2,-0.292
15,O=C(c1cccc(-n2cnnn2)c1)N1CC=C(c2ccccc2)CC1,0.39
16,Cc1ccc(C(=O)N/N=C/c2ccc([N+](=O)[O-])s2)cc1,-0.176
17,CN(CCC#N)C(=O)CSc1ncnc2sc(-c3ccccc3)cc12,8.2 (active)
18,Cc1ccc(CN2CCNC(=O)C2CC(=O)O)cc1 (stereo not given),-0.134
19,Cc1cccc(NS(=O)(=O)c2ccc3c(c2)OCCO3)c1,2.76
20,Cc1cccc(C)c1-n1c(C)cc(/C=N/NC(=O)c2ccncc2)c1C,0.0638
21,O=S(=O)(Nc1nc(-c2sccc2Cl)cs1)c1cc(Cl)ccc1Cl,3.41 (active)
22,Cc1ccc(S(=O)(=O)N2CCN(C)CC2)cc1-c1nnc2c3ccccc3c(C)nn12,9.27 (active)
23,O=C1CN=C(Nc2ccc(Cl)cc2)N1c1ccccc1,-0.0445

row,SMILES,z-score
1,CC(C)(C)NC(=O)C(=O)NNC(=O)c1ccc(C(C)(C)C)cc1,5.3 (active)
2,O=C1CC(c2ccccc2)=Nc2ccccc2N1,-0.0288
3,CCCC(=O)NC(c1cccs1)c1cc([N+](=O)[O-])c2cccnc2c1O (stereo not given),2.37
4,Cn1c(=O)oc2cc(S(=O)(=O)N3CCC(C(=O)NCc4cccs4)CC3)ccc21,0.158
5,COc1ccc([C@@H]2Sc3cc(OC)ccc3N(CCN(C(C)C)C(C)C)C(=O)[C@H]2OC(C)=O)cc1,2.62
6,CCn1c(NCc2ccco2)nc2c1c(=O)n(C)c(=O)n2C,0.397
7,COc1cc(/C=N/NC(=O)c2sc(N)c(C#N)c2C)cc(Br)c1O,-0.544
8,CCn1c(O)c(N=NC(=O)CNc2cccc(C)c2)c2ccccc21,1.4
9,Cc1ccc(OCc2nnc(SCC(=O)N3CCc4ccccc43)n2C)cc1,-0.358
10,CCCOc1cccc(-c2cc(-c3n[nH]c(=S)n3CC)c3ccccc3n2)c1,4.22 (active)
11,O=C(Nc1nnc(-c2ccccc2)o1)c1cc(Cl)sc1Cl,11.3 (active)
12,CC(C)NC(=S)N/N=C1\CCCCc2ccccc21,-0.471
13,CC(C)CNC(=S)NC(=O)c1ccc(F)cc1,7.84 (active)
14,COc1cc2c(C)nc3onc(-c4ccccc4)c3c2cc1OC,-0.241
15,O=c1cc(CSc2nnc(-c3ccccc3)o2)c2ccccc2[nH]1,0.487
16,COc1ccc(/C=C2\N=C(SC)SC2=O)cc1OC,-0.325
17,O=C(Nc1ccc(Br)cc1)c1ccc(N2C(=O)C3CC=CCC3C2=O)cc1 (stereo not given),0.106
18,CC1CCCN(c2nc(-c3cccnc3)nc3scc(-c4ccccc4)c23)C1 (stereo not given),-0.0274
19,CC(C)[C@H](NC(=O)NCCc1ccc(Cl)cc1)C(=O)O,0.54
20,COc1cc(C)c(Br)cc1S(=O)(=O)N1CCCC1,0.188
21,CCC(=O)Nc1nnc(-c2ccco2)o1,2.14
22,COC(=O)Cc1ccc(NC(=O)c2cccs2)cc1,0.153
23,CCN1CCN(C(=S)NCc2ccc(C)cc2)CC1,0.0391
